Like-named read-outs stand apart in the source and are kept apart here. Screen size: about 13,000 compounds; about 3,200 (25%) showed an effect of 50% or more. Some of the results follow.
Tested on: P. falciparum stage V gametocytes
Set-up: BacTiter-Glo ATP luminescence viability of purified stage V gametocytes in 384-well plates, per cent inhibition versus DMSO
Settings: 48 h, 5 µM, inhibitor

Row | SMILES | % Inhibition | % Inhibition (% Inhibition)
1 | O=C(C=Cc1ccc(F)cc1)N1CCN(S(=O)(=O)c2ccc(Cl)cc2)CC1 [TCMDC-125028] | 63.42% | –
2 | NC(=O)c1ccc2[nH]cc(C3CCN(CC4CCC(NC(=O)/C=C/c5ccc(Cl)c(Cl)c5)CC4)CC3)c2c1 (centres unmarked) [TCMDC-139885] | – | 5.306%
3 | NC(=O)c1ccc2[nH]cc(C3CCN(CC4CCC(NC(=O)/C=C/c5ccc(Cl)c(Cl)c5)CC4)CC3)c2c1 (centres unmarked) [TCMDC-139886] | – | 70.38%
4 | Cc1nc2ccc3nc(NC(=O)c4ccno4)sc3c2s1 [TCMDC-124989] | -34.07% | –
5 | COCCNCc1cccc(-c2ccccc2CN(C(=O)Nc2ccccc2)C2CCN(Cc3ccccc3)CC2)c1 [TCMDC-140579] | 41.2% | –
6 | CN(C)c1ccc(-c2nnc(Sc3ccc(C#N)c([N+](=O)[O-])c3)n2Cc2ccco2)cc1 [TCMDC-135611] | 2.069% | –
7 | O=C1COc2ccc(S(=O)(=O)N3CCC[C@@H]3CCN3CCC(c4c[nH]c5cnccc45)CC3)cc2N1 [TCMDC-141172] | 41.57% | –
8 | O=C(/C=C/c1ccc(Cl)c(Cl)c1)NCCCCCN1CCCN(C(=O)Nc2cc(Cl)nc(Cl)c2)CC1 [TCMDC-135888] | -3.146% | –
9 | O=[N+]([O-])c1cc2c(cc1C=NNc1nc(Nc3ccccc3)nc(Nc3ccccc3)n1)OCO2 [TCMDC-124249] | -0.02415% | –
10 | O=C(/C=C/c1ccc([N+](=O)[O-])cc1)NC1CCC(CN2CCC(c3c[nH]c4ccccc34)CC2)CC1 (centres unmarked) [TCMDC-139934] | – | 72.83%
11 | O=C(/C=C/c1ccc(Cl)c(Cl)c1)NC1CCC(CN2CCC(c3c[nH]c4cc(C(F)(F)F)ccc34)CC2)CC1 (centres unmarked) [TCMDC-139869] | – | 50.13%
12 | COc1ccc(NC(=O)CCNc2cc(C)nc(Nc3ccccc3)n2)cc1 [TCMDC-134731] | 16.78% | –
13 | O=C(/C=C/c1ccc([N+](=O)[O-])cc1)NC1CCC(CN2CCC(c3c[nH]c4ccccc34)CC2)CC1 (centres unmarked) [TCMDC-139950] | – | 23.65%
14 | O=C(CCn1c2ccccc2c2ccccc21)NN=Cc1ccco1 [TCMDC-125735] | -6.333% | –
15 | Cc1cccc(Cn2ccc3c(N)nc(N)nc32)c1 [TCMDC-137327] | 54.63% | –
16 | COc1ccc(CC2(c3ccc(F)cc3)N=C(N)N(CCCc3ccccc3)C2=O)cc1 (centres unmarked) [TCMDC-136462] | -20.11% | –
17 | Cc1ccc(NC(=O)c2ccc(Cl)c(Cl)c2)cc1-c1ccc(C(=O)Nc2ccncc2)cc1 [TCMDC-133696] | -4.564% | –
18 | CC(C)CNC(=O)c1cncc(-c2ccc(CNC3Cc4ccccc4C3)cc2)c1 [TCMDC-134241] | -1.576% | –
19 | O=S(=O)(NCCN1CCCC1)c1ccc(-c2ccc(CNCc3ccsc3)cc2)cc1 [TCMDC-132281] | 102.2% | –
20 | COc1ccc2ncc(F)c(CCN3CC[C@H](NC(=O)c4ccc5c(n4)NC(=O)CS5)[C@H](O)C3)c2n1 [TCMDC-135907] | -25.82% | –
21 | CC(=O)Nc1ccc2[nH]cc(C3CCN(CC4CCC(NC(=O)/C=C/c5ccc(Cl)c(Cl)c5)CC4)CC3)c2c1 (centres unmarked) [TCMDC-139851] | – | 9.174%
22 | CCc1cc(CNC2CCN(CCc3c(F)cnc4ccc(OC)nc34)CC2)cc2c1OCCO2 [TCMDC-136290] | 31.48% | –
23 | CN1CCN(c2ccnc3ccc(NC(=O)Nc4ccc(-c5ccncc5)c(C(F)(F)F)c4)cc23)CC1 [TCMDC-139260] | 40.16% | –
24 | Cc1ccc2[nH]cc(C3CCN(CC4CCC(NC(=O)/C=C/c5ccc(Cl)c(Cl)c5)CC4)CC3)c2c1 (centres unmarked) [TCMDC-139629] | – | 74.07%

Row | SMILES | % Inhibition | % Inhibition (% Inhibition)
25 | O=C(/C=C/c1ccc(Cl)c(Cl)c1)NCCCCCN1[C@@H]2CC[C@H]1CC(c1c[nH]c3ccc(O)cc13)C2 (some centres unmarked) [TCMDC-139295] | – | 11.46%
26 | Cc1ccc(F)c(OCC2CCCN(c3ccc(C(=O)NC4CC4)cn3)C2)c1 (centres unmarked) [TCMDC-134035] | 18.85% | –
27 | CCc1cn(C)c2c(N3CCCC3=O)cc(C(=O)N[C@@H](Cc3ccccc3)[C@H](O)CNCc3cccc(OC)c3)cc12 [TCMDC-135195] | 21.06% | –
28 | O=C(/C=C/c1ccc(Cl)cc1)NC1CCC(CN2CCC(c3c[nH]c4ccccc34)CC2)CC1 (centres unmarked) [TCMDC-139716] | – | 101.2%
29 | COc1ccc(C2CCN(C#N)C2)cc1OC1CCCC1 (centres unmarked) [TCMDC-131880] | 32.2% | –
30 | CCN(CC)CCCN(C(=O)Nc1c(Cl)cncc1Cl)c1nc(-c2ccc(F)cc2)cs1 [TCMDC-136666] | -35.52% | –
31 | COc1ccc(C(=O)CCC(=O)N(CCSC(C)(C)C)Cc2ccc(-c3ccc(CNCCc4ccc(S(C)(=O)=O)cc4)cn3)cc2)cc1F [TCMDC-141517] | 33.86% | –
32 | CCc1ccc(C2CCN(CCCCNC(=O)c3ccc(-c4ccc(C#N)cc4)cc3)CC2)c(OCCO)c1 [TCMDC-138765] | -6.555% | –
33 | CNc1ccc(CNCc2ccc(-c3ccc(-c4nc5cccc(C)c5[nH]4)cc3)cc2)cc1.O=C(O)C(F)(F)F [TCMDC-132984] | 83.67% | –
34 | NC1CCN(c2cnn(Cc3cccc(NC(=O)Nc4ccc(-c5ccccc5)cc4)c3)c(=O)c2Cl)CC1 [TCMDC-141930] | 54.32% | –
35 | C=Cc1ccc(-c2c(C)[nH]c(C)c(Br)c2=O)cc1 [TCMDC-135433] | 58.24% | –
36 | COc1cccc(CCNCCCCCCNCCc2ccc(Cl)cc2)c1 [TCMDC-131284] | 113.2% | –
37 | CCNC[C@H]1CCCN1CCOc1ccc(-n2cnc3cc(-c4ccc(Cl)cc4)sc3c2=O)cc1OC [TCMDC-134841] | 68.56% | –
38 | COc1cc2ccccc2c(CON2C(N)=NC(N)=NC2(C)C)c1OC [TCMDC-131792] | 17.71% | –
39 | Fc1ccccc1COc1ccc(Nc2ncnc3ccc(-c4nnc(C(F)(F)F)o4)cc23)cc1Cl [TCMDC-138161] | 24.13% | –
40 | Cl.c1ccc2c(Nc3ccc(OCCOCCOc4ccc(Nc5c6ccccc6nc6ccccc56)cc4)cc3)c3ccccc3nc2c1 [TCMDC-137355] | 108.9% | –
41 | N#Cc1c(Cl)cccc1Oc1ccc(S(=O)(=O)NC2CCC(CN3CCC(c4c[nH]c5ccccc45)CC3)CC2)cc1 (centres unmarked) [TCMDC-140167] | – | 10.9%
42 | Cc1ccc(Oc2ccc(CNc3nc(Nc4cccc(F)c4)nc(Nc4cccc(F)c4)n3)cc2)cc1 [TCMDC-135138] | 50.43% | –
43 | CC(=NNC(=S)Nc1ccccc1Cl)c1ccccn1 [TCMDC-124278] | 2.359% | –
44 | CN1CCN(c2ccnc3ccc(NC(=O)Nc4cccc(C#N)c4)cc23)CC1 [TCMDC-139323] | 13.5% | –
45 | c1ccc2c(CNc3nc(NCC4CCCCC4)nc4nc[nH]c34)cccc2c1 [TCMDC-131860] | -36.72% | –
46 | CCc1ccc(NC(=O)c2ccc(CN3CCCN(Cc4ccc(C)s4)CC3)cc2)cc1 [TCMDC-136449] | 10.45% | –
47 | COc1ccc(NC(=O)Nc2ccc(-c3ccccc3)cc2)cc1Cn1cnc(N2CCCNCC2)cc1=O [TCMDC-134316] | 22.91% | –
48 | COc1ccc2nccc([C@@H](O)CN3C4CCC3CC(NCc3ccc5c(n3)NC(=O)CS5)C4)c2n1 (some centres unmarked) [TCMDC-134697] | 50.82% | –

Row | SMILES | % Inhibition | % Inhibition (% Inhibition)
49 | CC(=NNC(=N)N)C(=O)Nc1ccc(Cl)c(Cl)c1 [TCMDC-137564] | -28.53% | –
50 | O=C(/C=C/c1ccc(Cl)c(Cl)c1)NC1CCC(CN2CCC(c3c[nH]c4cc(C(F)(F)F)ccc34)CC2)CC1 (centres unmarked) [TCMDC-139868] | – | 4.839%
51 | O=C(/C=C/c1ccc(Cl)cc1)NC1CCC(CN2CCC(c3c[nH]c4ccccc34)CC2)CC1 (centres unmarked) [TCMDC-139701] | – | 108.5%
52 | CCn1c(O)c(N=NC(=S)N2CCCC2)c2ccccc21 [TCMDC-138077] | 9.29% | –
53 | Cc1ccc2c(N/N=C/c3cccc([N+](=O)[O-])c3)cc(C)nc2c1 [TCMDC-142072] | 87.02% | –
54 | CC(=O)Nc1ccc2[nH]cc(C3CCN(CC4CCC(NC(=O)/C=C/c5ccc(Cl)c(Cl)c5)CC4)CC3)c2c1 (centres unmarked) [TCMDC-139852] | – | 29.73%
55 | O=C(Nc1ccc(N2CCN(Cc3ccccc3)CC2)cc1)c1cccs1 [TCMDC-124320] | -18.09% | –
56 | Cc1ccc2[nH]cc(C3CCN(CC4CCC(NC(=O)/C=C/c5ccc(Cl)c(Cl)c5)CC4)CC3)c2c1 (centres unmarked) [TCMDC-139630] | – | -23.48%
57 | NC1CCCN(Cc2cccc(-c3ccc(-c4nc5ccccc5[nH]4)cc3)c2)C1 (centres unmarked) [TCMDC-133848] | 22.08% | –
58 | Cc1cc(N(CCCN(C)C)Cc2cc(F)cc(F)c2)nc(Nc2ccc(Cl)cc2)n1 [TCMDC-132203] | -7.276% | –
59 | O=C(Nc1ccc(Cn2nc(Cl)c(N3CCCNCC3)cc2=O)cc1)c1ccc(-c2ccccc2)cc1 [TCMDC-141693] | 29.71% | –
60 | CCc1cccc(-n2nc(OCC(=O)NC3CCCC3)c3cccnc32)c1 [TCMDC-125160] | 5.355% | –
61 | Fc1ccc2cc(C=Cc3ccncc3)[nH]c2c1 [TCMDC-137494] | -53.7% | –
62 | COc1ccc(C2CCN(CCCCNC(=O)c3ccc(NC(=O)c4ccc(Cl)cc4)cc3)C2)c(OC)c1 (centres unmarked) [TCMDC-138281] | 10.37% | –
63 | O=C(C=Cc1cccs1)N(CCCn1ccnc1)c1nc2ccc(F)cc2s1 [TCMDC-124928] | 96.26% | –
64 | O=C(C=Cc1ccc(F)c(Br)c1)NC1CCC(CN2CCC(c3c[nH]c4ccccc34)CC2)CC1 (centres unmarked) [TCMDC-139908] | – | 99.67%
65 | CCC[C@@H]([C@@H](CC(C)C)C(=O)N[C@@H](CCCCNC(=O)OCc1ccccc1)C(=O)Nc1ncccn1)N(O)C=O [TCMDC-137323] | 42.47% | –
66 | Cc1ccc(C)c(C2CCN(CCCCNC(=O)c3ccc(NC(=O)c4ccc(Cl)cc4)cc3)CC2)c1 [TCMDC-138330] | -7.9% | –
67 | O=C1COc2ccc(CNC3CCC(O)(CCc4ccnc5cc6c(cc45)OCCO6)CC3)nc2N1 (centres unmarked) [TCMDC-141941] | 32.09% | –
68 | O=C(C=Cc1ccc(F)c(Br)c1)NC1CCC(CN2CCC(c3c[nH]c4ccccc34)CC2)CC1 (centres unmarked) [TCMDC-139919] | – | -60.64%
69 | CCCCCCNC(=O)C1Cc2c([nH]c3ccc(Br)cc23)C2(CCN(CCc3ccccc3)CC2)N1 (centres unmarked) [TCMDC-141182] | -10.63% | –
70 | O=C(Nc1ccc(Cn2ncc(N3CCCNCC3)c(Cl)c2=O)cc1)Nc1cccc(Oc2ccccc2)c1 [TCMDC-133316] | 4.228% | –
71 | Cc1ccc(CN2CCN(c3cc4c(cc3Cl)CCN4C(=O)Cc3ccc(Cl)c(NC(=O)Nc4cccc(C#N)c4)c3)CC2)cc1 [TCMDC-139471] | 12.97% | –

Reference: article PMC4552634, “A New Set of Chemical Starting Points with Plasmodium falciparum Transmission-Blocking Potential for Antimalarial Drug Discovery” (PLoS ONE, 2015)
